{
  "source": "PubChem BioAssay (NCATS)",
  "note": "Where “and” joins values, the source holds several entries; their conditions need not be identical. Identical values can stand only once. Records with an inconclusive call do not appear. A number with no mark means an inactive call. Calls of active or inactive are those of the source. The call rests on the fitted dose curve; in most records, active means well fitted activation curve with a large enough effect; inconclusive means small, poorly fitted or top-dose-only effect; inactive means no such curve, though single readings can be large or run the other way. Potency means the concentration at half of the fitted maximal effect.",
  "data": [
    {"target": "Cellular tumor antigen p53 (Homo sapiens) (UniProt P04637)", "sequence (P04637 whole entry, looked up)": "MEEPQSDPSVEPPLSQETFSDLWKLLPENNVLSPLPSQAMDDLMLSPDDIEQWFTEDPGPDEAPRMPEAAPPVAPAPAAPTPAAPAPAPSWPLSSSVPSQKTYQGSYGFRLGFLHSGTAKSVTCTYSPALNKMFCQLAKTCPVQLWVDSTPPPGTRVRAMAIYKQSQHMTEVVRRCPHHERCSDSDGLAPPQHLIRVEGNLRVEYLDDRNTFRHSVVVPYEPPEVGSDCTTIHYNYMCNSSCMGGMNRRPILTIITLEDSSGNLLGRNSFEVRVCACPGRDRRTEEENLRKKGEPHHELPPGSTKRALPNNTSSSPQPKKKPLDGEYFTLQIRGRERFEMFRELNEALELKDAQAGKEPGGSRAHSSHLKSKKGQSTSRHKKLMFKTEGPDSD", "assay": "Primary qHTS for small molecule compounds that upregulate eGFP-tagged delta133p53alpha (in N-terminal) cells. (AID 2060322); further: nearly all actives have a fitted effect of over 75% in size;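 on activation: cells pre-induced with doxycycline then dosed without doxycycline; series mostly up to about 56 µM; 0% = DMSO vehicle and 100% = reference activator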", "conditions": "NCI-H358 eGFP-delta133p53alpha fluorescence, 24 h; activation: active compounds read high", "outline": "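NCI-H358 cells pre-induced 24 h with 10 ng/ml doxycycline for eGFP-delta133p53alpha, plated dox-free and exposed 24 h at 37C to titrated compounds. Fixed, Hoechst-stained; gated GFP peak intensity by laser scanning cytometry, normalized to DMSO (0%) and 57.5 uM 5-azacytidine (100%).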", "values": [
      {"smiles": "CN1CCCC(n2nc(Cc3ccc(Cl)cc3)c3ccccc3c2=O)CC1", "note": "(stereo not drawn)", "activation": "10.9% and 17.6%"},
      {"smiles": "Cc1ccc(/C=N/n2c(-c3ccccc3)csc2=S)cc1", "activation": "24.3%"},
      {"smiles": "CC(=O)N(CC(O)CN(C(C)=O)c1c(I)c(C(=O)NCC(O)CO)c(I)c(C(=O)NCC(O)CO)c1I)c1c(I)c(C(=O)NCC(O)CO)c(I)c(C(=O)NCC(O)CO)c1I", "note": "(stereo not drawn)", "activation": "-16.7%"},
      {"smiles": "CN(CCCN1c2ccccc2CCc2ccccc21)CC(=O)c1ccc(Cl)cc1", "activation": "-1.69%"},
      {"smiles": "CN(C)c1cc(NC(=O)CNC(C)(C)C)c(O)c2c1C[C@@H]1C[C@H]3[C@H](N(C)C)C(=O)C(C(N)=O)=C(O)[C@@]3(O)C(=O)C1=C2O", "activation": "-7.92%"},
      {"smiles": "CCN1CCN(C(=O)N[C@H](C(=O)N[C@@H]2C(=O)N3C(C(=O)O)=C(CSc4nnnn4C)CS[C@@H]23)c2ccc(O)cc2)C(=O)C1=O", "activation": "19.4%"},
      {"smiles": "CO[C@H]1C=CO[C@@]2(C)Oc3c(C)c(O)c4c(O)c(c(C=NN5CCN(C)CC5)c(O)c4c3C2=O)NC(=O)C(C)=CC=C[C@H](C)[C@H](O)[C@@H](C)[C@@H](O)[C@@H](C)[C@H](OC(C)=O)[C@H]1C", "activation": "3.33%"},
      {"smiles": "C/C=C1\\[C@H]2C=C(C)C[C@]1(N)c1ccc(=O)[nH]c1C2", "activation": "5.08%"},
      {"smiles": "CN(CC=CC#CC(C)(C)C)Cc1cccc2ccccc12", "activation": "36.7%"},
      {"smiles": "O=C1CC(c2ccc(Cl)cc2)CC(=O)N1", "activation": "-11.9%"},
      {"smiles": "COc1cc(N)c(Cl)cc1C(=O)NC1CCN(CCCOc2ccc(F)cc2)CC1OC", "note": "(stereo not drawn)", "activation": "13%"},
      {"smiles": "CC(=O)N(c1onc(C)c1C)S(=O)(=O)c1ccc(N)cc1", "activation": "-0.565%"},
      {"smiles": "Nc1nc(NCc2ccccc2)c2[nH]cnc2n1", "activation": "6.7%"},
      {"smiles": "Cc1c(C(=O)NCCO)[n+](=O)c2ccccc2n1[O-]", "activation": "-11.7%"},
      {"smiles": "CCCCOC(=O)c1ccc(N)cc1", "activation": "19.8%"},
      {"smiles": "CCCCCCCC(=O)OCC(O)CO", "note": "(stereo not drawn)", "activation": "-14.2%"},
      {"smiles": "CC[C@@H](CO)NCCN[C@@H](CC)CO", "activation": "-10%"},
      {"smiles": "NCCC(O)(P(=O)(O)O)P(=O)(O)O", "activation": "-6.21%"},
      {"smiles": "COCCc1ccccn1", "activation": "15.1%"},
      {"smiles": "NCCNCCNCCN", "activation": "-9.6%"},
      {"smiles": "CCC(C(=O)OCCN(CC)CC)c1ccccc1", "note": "(stereo not drawn)", "activation": "-1.67%"},
      {"smiles": "Cc1cc(=O)n(-c2ccccc2)n1C", "activation": "-16.7%"},
      {"smiles": "O=C(O)C1CCC1", "activation": "-6.69%"},
      {"smiles": "C[C@@H](c1ncncc1F)C(O)(Cn1cncn1)c1ccc(F)cc1F", "note": "(stereo partly drawn)", "activation": "-2.82%"},
      {"smiles": "C[C@@H]1C[C@H]2[C@@H]3CCC4=CC(=O)C=C[C@]4(C)[C@@]3(Cl)[C@@H](O)C[C@]2(C)[C@@]1(OC(=O)c1ccco1)C(=O)CCl", "activation": "19.9%"},
      {"smiles": "NS(=O)(=O)c1cc2c(cc1Cl)CN(C1CCCCC1)C2=O", "activation": "20.9%"},
      {"smiles": "Nc1c(C(=O)Nc2ccc(F)cc2)sc2nc(-c3cccs3)cc(C(F)(F)F)c12", "Potency": "1.53 µM (active)"},
      {"smiles": "Oc1ccccc1-c1nnco1", "activation": "-23.2%"}
    ]}
  ]
}
